Results taken from PubChem BioAssay (NCATS).
Results filed as inconclusive are left out. Where a call stands in place of a potency, no number is given. Calls of active or inactive are those of the source. The call rests on the fitted dose curve; in most records, active means well fitted curve in the direction sought with a large enough effect; inconclusive means small, poorly fitted or top-dose-only effect, or another doubt; inactive means no such curve, though single readings can be large; an effect the other way counts as inactive or inconclusive.

What was measured:
[1] = target: Aldehyde dehydrogenase, mitochondrial (Homo sapiens) (UniProt P05091); assay: qHTS for Inhibitors of the Aldehyde Dehydrogenase Family (ALDH2) Primary screen (AID 2061308); further: nearly all actives have a fitted effect of over 55% in size; further: potency means the concentration at half of the fitted maximal effect
[2] = target: Retinaldehyde dehydrogenase 3 (Homo sapiens) (UniProt P47895); assay: qHTS for Inhibitors of the Aldehyde Dehydrogenase Family (ALDH1A3) Primary screen (AID 2061315)
[3] = target: Aldehyde dehydrogenase 1A1 (Homo sapiens) (UniProt P00352); assay: qHTS for Inhibitors of the Aldehyde Dehydrogenase Family (ALDH1A1) Confirmatory screens (AID 2061316); further: nearly all actives have a fitted effect of over 65% in size; further: potency means the concentration at half of the fitted maximal effect

Row | Structure (SMILES) | Potency [1] | Potency [2] | Potency [3]
1 | Cc1cc(-c2nnc3n2CCCCC3)c(C)n1-c1ccc(C#N)cc1 | inactive | inactive | –
2 | CC(C)c1cccc2c(-c3ccccc3)cc(-c3ccc(-c4ccc(C(=O)O)cc4)[nH]3)nc12 | inactive | inactive | –
3 | COc1ccc(C2c3c(nc(CCCc4ccccc4)[nH]c3=O)Oc3ccc4ccccc4c32)cc1OC (stereo not drawn) | inactive | inactive | –
4 | COc1cc(O)c(C(CC(=O)N2CCCCC2)c2ccc(C)cc2)c(OC)c1 (stereo not drawn) | inactive | inactive | –
5 | C=C1C(=O)OC2/C=C(\COC(C)=O)CC/C=C(\C=O)CC(OC(=O)CC(C)C)C12 (stereo not drawn) | inactive | inactive | –
6 | Cc1ccc(S(=O)(=O)Nc2cc(Br)ccc2C(=O)Nc2nc(-c3ccccc3)cs2)cc1 | inactive | inactive | –
7 | O=C(Nc1ccc2ccccc2c1)Nc1nnc(-c2ccc(Cl)cc2)s1 | inactive | inactive | –
8 | Cn1c2cc(B(O)O)sc2c2cnn(Cc3ccc(F)cc3F)c(=O)c21 | inactive | inactive | –
9 | COc1cccc(S(=O)(=O)Nc2cnccc2C(=O)Nc2nc(-c3ccccc3)cs2)c1 | inactive | inactive | –
10 | c1cncc(CNc2ncnc3ccc(-c4ccc5c(c4)OCCO5)cc23)c1 | inactive | inactive | –
11 | CC(=O)Nc1sc2c(c1-c1ccc3c(c1)OCCCO3)CCNC2 | inactive | inactive | –
12 | Cc1nc(NCc2ccccc2)c2nc(-c3ccccc3)n(CCCN(C)C)c2n1 | inactive | inactive | –
13 | Cc1cc(C)n2ncc(C(=O)Nc3ccc(Br)cc3)c2n1 | inactive | inactive | –
14 | CCCCN(C)C(=O)Cn1nc(-c2cccc(C)c2)ccc1=O | inactive | inactive | –
15 | Cc1nc2ccc(Nc3nc(-c4ccncc4)nc4ccccc34)cc2s1 | inactive | inactive | –
16 | c1ccc(OCc2nnc3ccc(-c4ccccc4)nn23)cc1 | inactive | inactive | –
17 | CCCn1c(C)nc2c(NCCCN(CCO)CCO)nc(C)nc21 | inactive | inactive | –
18 | Cc1cc2c(s1)c1cnn(Cc3c(F)cccc3C(F)(F)F)c(=O)c1n2C | inactive | inactive | –
19 | O=C1C[C@]23C=CCN4CCC5c6cc7c(cc6N1[C@@]5(CC2)C43)OCO7 (stereo partly drawn) | inactive | inactive | –
20 | Cc1cc(C)nc(NC(=S)N2CCN(c3ccc(F)cc3F)CC2)c1 | inactive | inactive | –
21 | O=C(Cc1ccc(Cl)c(Cl)c1)Nc1ccc([S+](=O)([O-])Nc2ncn[nH]2)cc1 | inactive | inactive | –

Row | Structure (SMILES) | Potency [1] | Potency [2] | Potency [3]
22 | Cc1ccc(S(=O)(=O)NCC(=O)Nc2nc(-c3ccccc3)cs2)cc1 | inactive | inactive | –
23 | CC(=O)c1ccc(NC(=O)Nc2nnc(-c3ccncc3)s2)cc1 | inactive | inactive | –
24 | CC(=O)Nc1ccccc1NC(=O)c1cnn2c(C)cc(C)nc12 | inactive | inactive | –
25 | O=[S+]([O-])(c1ccc2c(c1)OCCO2)N1CCN([S+](=O)([O-])c2cc(Cl)ccc2F)CC1 | inactive | inactive | –
26 | COc1cccc(C2C(C#N)=C(NC(=O)NCc3ccccc3)Oc3ccc4ccccc4c32)c1 (stereo not drawn) | inactive | inactive | –
27 | O=C1CCCC2=C1C1(CCSC1)N=C(Nc1nc3ccccc3o1)N2 (stereo not drawn) | inactive | inactive | –
28 | COc1ccc(C2Nc3ccccc3C(=O)N2Cc2ccco2)cc1 (stereo not drawn) | inactive | inactive | –
29 | NC(N)=NCCC[C@H](NC(=O)CNC(=O)c1ccccc1)C(=O)Nc1cc(C(F)(F)F)ccc1Cl | inactive | inactive | –
30 | Cc1c(P(=S)(c2ccccc2)c2ccccc2)[n+]2ccccc2n1CCCc1ccccc1 | inactive | inactive | –
31 | COc1ccc(C(=O)Nc2nnc(-c3ccco3)o2)cc1 | inactive | inactive | –
32 | O=C(CCc1ccccc1)Nc1ncnc2c1C(c1ccccc1)c1c(ccc3ccccc13)O2 (stereo not drawn) | inactive | inactive | –
33 | O=C(O)c1ccc2c(c1)C(=O)N([C@H](Cc1ccc(O)c(O)c1)C(=O)O)C2=O | inactive | inactive | –
34 | Cc1ccccc1C(=O)n1ccc2cc(-c3nc(NC(=O)Cc4ccc5c(c4)OCO5)sc3C)ccc21 | inactive | inactive | –
35 | COc1ccc(OC)c(-c2nnc3n2N=C(c2ccccc2OC)CS3)c1 | inactive | inactive | –
36 | COc1cc(O)c(C(CC(=O)N2CCCC(C#N)C2)c2ccc3c(c2)OCO3)c(OC)c1 (stereo not drawn) | inactive | inactive | –
37 | CNc1oc(-c2ccc(Cl)c(Cl)c2)nc1C#N | inactive | inactive | –
38 | CN(Cc1nccs1)c1ncnc2ccc(-c3ccc4c(c3)OCO4)cc12 | inactive | inactive | –
39 | CC(C)(C)[C@H](NC(=O)c1ccc(N)c(Cl)c1)C(=O)N1CCC[C@H]1C(=O)N[C@H](C#N)Cc1nn[nH]n1 | inactive | inactive | –
40 | COc1ccc(C2=Nn3c(nnc3-c3ccccc3C(F)(F)F)SC2)cc1OC1CCOC1 (stereo not drawn) | inactive | inactive | –
41 | Cc1cccc(-n2cnc3cc(C(=O)N4CCC(C(F)(F)F)CC4)ccc32)c1 | inactive | inactive | –
42 | Cc1cc(NS(=O)(=O)c2ccc(NC(=O)Cc3ccc4ccccc4c3)cc2)no1 | inactive | inactive | –

Row | Structure (SMILES) | Potency [1] | Potency [2] | Potency [3]
43 | COc1ccc(C2Nc3ccccc3C(=O)N2Cc2cccc(OC)c2OC)cc1COc1c(C)cc(NC(C)=O)cc1C (stereo not drawn) | inactive | inactive | –
44 | O=C1c2ccccc2C(=O)N1c1cncc2ccccc12 | inactive | inactive | –
45 | N[C@@H](Cc1ccc(OS(=O)(=O)c2ccccn2)cc1)C(=O)N1CCN(c2ccccc2)CC1 | inactive | inactive | –
46 | O=C1Nc2ccccc2C12CC2c1cc(Cl)c(O)c(Cl)c1 (stereo not drawn) | inactive | inactive | inactive
47 | Cc1ccc(-c2ccc(=O)n(CC(=O)N(C)CCN(C)C)n2)cc1 | inactive | inactive | –
48 | Cc1cc2c(s1)c1cnn(Cc3c(Cl)cccc3Br)c(=O)c1n2C | inactive | inactive | –
49 | COc1cc2c(s1)c1cnn(Cc3ccccc3F)c(=O)c1n2C | inactive | inactive | –
50 | Cc1cc(C)nc(NC(=S)N2CCN(c3ccc(C(F)(F)F)cc3C(F)(F)F)CC2)c1 | inactive | inactive | –
51 | CCCCNc1nc(C)nc2c1nc(-c1ccccc1)n2CCCN1CCCCC1C (stereo not drawn) | inactive | inactive | –
52 | N#Cc1cc(-c2nc(Nc3ccc(F)c(F)c3)c3ccccc3n2)ccn1 | inactive | inactive | –
53 | COCCN(CCOC)c1nc(C)nc2c1nc(-c1ccccc1)n2CCN1CCCC1 | inactive | inactive | –
54 | Clc1cccc(-c2ccc3ncnc(NCc4cccnc4)c3c2)c1 | inactive | inactive | –
55 | COc1ccc(C(=O)N(Cc2ccccc2)Cc2cccs2)c(O)c1 | inactive | inactive | –
56 | COc1ccc(C2Nc3ccccc3C(=O)N2Cc2ccco2)cc1COc1ccccc1C (stereo not drawn) | inactive | inactive | –
57 | Cn1cnc(CN=C2NC3=C(C(=O)CCC3)C(c3[nH]ncc3Cl)N2)c1 (stereo not drawn) | inactive | inactive | –
58 | Nc1scc2c(C(=O)O)nn(-c3ccccc3)c(=O)c12 | inactive | inactive | 5.04 µM (active)
59 | CCOc1ccc(NC(=O)c2ccc(-c3nc4ccccc4[nH]3)cc2)cc1Cl | inactive | inactive | –
60 | O=c1c2ccccc2nc2sc(Nc3ccc4c(c3)OCO4)nn12 | inactive | inactive | 5.04 µM (active)
61 | Cc1c(C(=O)OCC(C)(C)C)[nH]c2c1C(=O)CC(c1ccco1)C2 (stereo not drawn) | inactive | inactive | 0.896 µM (active)
62 | Cc1cnc(-c2ccccc2C(C)C)nc1NCc1ccc(C#N)cc1 | inactive | inactive | –
63 | CN1CCN(C(=O)c2ccc(-c3cnc4c(O)ccc(C(=O)O)c4c3)cc2)CC1 | inactive | inactive | inactive

Row | Structure (SMILES) | Potency [1] | Potency [2] | Potency [3]
64 | COc1cccc(C2c3c(ncn(-c4ccncc4)c3=N)Oc3ccc4ccccc4c32)c1 (stereo not drawn) | inactive | inactive | –
65 | Cc1c(C(=O)NCC2CCCO2)[nH]c2c1C(=O)CCC2 (stereo not drawn) | inactive | inactive | –
66 | O=C1Nc2cc(Cl)ccc2Nc2cscc21 | 14.1 µM (active) | inactive | 7.12 µM (active)
67 | Cc1cc(C)nc(NC(=S)N2CCN(c3cc(Cl)cc(Cl)n3)CC2)c1 | inactive | inactive | 3.57 µM (active)
68 | COC(=O)c1ccccc1-c1ccc(/C=c2\sc3nc4cc(Br)cnc4n3c2=O)o1 | inactive | inactive | 11.3 µM (active)
69 | Cc1cccc(-n2cnc3cc(C(=O)N4CC(C)CC(C)C4)ccc32)c1 (stereo not drawn) | inactive | inactive | –
70 | O=C(OCC#CCSc1nnc(-c2cccc3ccccc23)o1)c1csc2ccccc12 | inactive | inactive | –
71 | O=C1Nc2ccccc2/C1=C/c1cc(Cl)c(O)c(Cl)c1 | inactive | inactive | 17.9 µM (active)
72 | O=C(OCC#CCSc1nnc(-c2cccc3ncccc23)o1)c1ccc(F)cc1 | inactive | inactive | –
73 | Fc1ccc(NC(=S)Nc2nnc(-c3ccncc3)s2)cc1C(F)(F)F | inactive | inactive | 5.04 µM (active)
74 | C=C1C(=O)O[C@H]2C1CCC(C)=C1C(=O)C=C(C)[C@@]12O (stereo partly drawn) | inactive | inactive | –
75 | Cc1ccc(N[S+](=O)([O-])c2cc3c(cc2NC2CC2)NC(=O)CC3)cc1C | inactive | inactive | 28.3 µM (active)
76 | CCC(=O)Nc1ccc(OCc2cc(C3Nc4ccccc4C(=O)N3Cc3ccccc3)ccc2OC)cc1 (stereo not drawn) | inactive | inactive | inactive
77 | CN(C)c1oc(-c2cccc3ccccc23)nc1C#N | inactive | inactive | –
78 | COc1ccc(NC(=O)c2[nH]c(C)c(C(C)=O)c2C)cc1S(=O)(=O)Nc1ccc(C#N)cc1 | inactive | inactive | 11.3 µM (active)
79 | Cn1nnnc1Sc1ncnc2scc(-c3cccc(N)c3)c12 | inactive | inactive | 22.5 µM (active)
80 | O=[S+]([O-])(Nc1nccs1)c1ccc(NCc2cccc(Cl)c2)cc1 | inactive | inactive | –
81 | c1nc(NC[C@@H]2CCCO2)c2cc(-c3ccc4c(c3)OCO4)ccc2n1 | inactive | inactive | 20.1 µM (active)
82 | CC(Nc1nc(-c2ccccc2C(F)(F)F)nc2ccccc12)c1ccc(-c2ccccc2)cc1 (stereo not drawn) | inactive | inactive | –
83 | COc1ccc(S(=O)(=O)N2CCN(S(=O)(=O)c3c(F)cccc3F)CC2)cc1 | inactive | inactive | –
84 | Cc1cc(NS(=O)(=O)Cc2ccc(NC(=O)Cc3ccc(Cl)c(Cl)c3)cc2)no1 | inactive | inactive | –
